This is an account of results in PubChem BioAssay (NCI).

Each structure is given as a SMILES string. Compounds without any hit were thinned out: in the full panel of roughly 83,000, 20% have a hit.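 Cells were grown in 96-well plates and exposed to the test compound at a single concentration for 48 hours; results are reported as percent growth, with values below 10 considered active.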 Active and inactive are the calls of the source.

In this test the test system is TK-10 renal. The test is described as follows: NCI-60 one-dose screen, 48 h (100 = growth as untreated, 0 = no growth, -100 = all killed). As to conditions: 10 µM unless noted. Here is the method: Growth inhibition of the TK-10 human tumor cell line is measured as a screen for anti-cancer activity. Cells are grown in 96 well plates and exposed to the test compound for 48 hours. Compounds are tested at a single concentration, which is 10^-5 M for most compounds. The reported endpoint is percent growth (GI% or GIPRCNT), where numbers from 0 - 100% represent growth inhibition, and numbers from -100% - 0 represent cell death. For example, a value of 40 represents 60% growth inhibition. A value of 0 means no net growth occurred over the course of the experiment. A value of -40 indicates 40% of cells at the beginning of the experiment died by the end of the experiment. A value of -100 means all cells are dead at the end of the experiment.
NCI-60 Human Tumor Cell Lines Screen was performed using the standard one-dose NCI protocol, which is described in more detail at https://dtp.cancer.gov/discovery_development/nci-60/default.htm.
Compounds with GIPRCNT values below 10 were considered active. Activity score was based on GIPRCNT using the following formula: […]
Score is 0 for GIPRCNT values of 100 or above, 50 for GIPRCNT values of 0, and 100 for GIPRCNT values of -100.
On to `COC(=O)C[C@](O)(CCCC(C)(C)O)C(=O)O[C@H]1C(OC)=C[C@@]23CCCN2CCc2cc4c(cc2[C@@H]13)OCO4`, for which the growth is -12.6% (active).

In the case of `COc1ccc(/C=C2\C(=O)Nc3ccc(Cl)cc32)cc1OCc1ccccn1`, the growth is 63.6% (inactive).

Consider `CN1CCc2c(sc3ncnc(N/N=C/c4ccc(Cl)cc4Cl)c23)C1`, for which the growth was -84% (active).

On to `COc1ccc(-c2ccnc(SCc3cc4ccccc4[nH]c3=O)n2)cc1OC`, for which the growth is 22.9% (inactive).

On to `NS(=O)(=O)c1ccc(-n2cc(-c3cccc(NC(=O)c4ccc(Cl)c(C(F)(F)F)c4)c3)nn2)cc1`, for which the growth is 48.7% (inactive).

Regarding `Cn1cc(-c2cc3nc(-c4cn(C)c5ncccc45)cc(N)n3n2)c2ccccc21`, the growth was 80.3% (inactive).

Regarding `O=C(NNc1ccccc1)n1c(=O)c2ccccc2c(=O)n1-c1ccccc1`, the growth is 95% (inactive).

For `N#Cc1c(-c2ccccc2Cl)cc(-c2ccc3ccccc3c2)[nH]c1=O`, the growth was -0.132% (active).

For `CCCCCCCCc1ccc(S(=O)(=O)Nc2ccc(CC)cc2C(=O)O)cc1`, the growth was 104% (inactive).

Take `CN(C)CCn1c2ccccc2c2nc3ccc([N+](=O)[O-])cc3nc21`: the growth was -1.22% (active).

`C/C(=N\Nc1ccc(S(N)(=O)=O)cc1)c1ccc(N=Nc2c(Nc3ccccc3)[nH][nH]c2=O)cc1`: the growth is 71.9% (inactive).

As for `CC(C)CSc1nc(NCCc2c[nH]c3ccccc23)c(C#N)c(-c2ccc(F)cc2)n1`, the growth is 92.4% (inactive).

Take `Cn1cc(-c2cc3nc(-c4c[nH]c5ccc(Cl)cc45)cc(N)n3n2)c2ccccc21`: the growth was -92.1% (active).

As to `O=C(COc1ccc(NC(=O)Nc2ccccc2)cc1)N=Nc1c(O)[nH]c2ccc([N+](=O)[O-])cc12`, the growth is 116% (inactive).

For the compound `C#CCOc1ccc(/C=N/Nc2nc(-c3cc4cc(OC)ccc4oc3=O)cs2)cc1OC`, the growth is 89.5% (inactive).

As for `Cn1cc(-c2nc(N)nnc2-c2c[nH]c3ccc(F)cc23)c2cccnc21`, the growth is 44.6% (inactive).

On to `CN(C)CCOc1ccc(C(=O)C2[C@H](c3ccc(Cl)cc3)[C@@H](c3ccccc3)NC23C(=O)Nc2ccccc23)cc1` (stereo not given in full), for which the growth was 117% (inactive).

Turning to `COc1ccc(-c2nc3cc(C)ccc3n2CC(=O)N=Nc2c(O)[nH]c3ccc(OC)cc23)cc1`, the growth is -3.46% (active).

Turning to `COc1cc2oc(-c3cccc(C(=O)Nc4cccc([N+](=O)[O-])c4)c3)cc(=O)c2c(OC)c1OC`, the growth was 37.2% (inactive).

Regarding `COc1ccc([C@H](C)Nc2nc(Cl)nc3ccccc23)cc1`, the growth is 66.9% (inactive).

Take `COc1ccc(C2=NN(c3ccccc3)C(c3ccc(OCc4ccccc4)c(OC)c3)C2)cc1OC` (stereo not given): the growth is 120% (inactive).

As for `Cc1ccc(C(=O)NN2C(=O)/C(=C/C=C/c3ccc([N+](=O)[O-])o3)SC2=S)cc1`, the growth was -98.3% (active).

For `Cc1ccc([C@H]2C(C(=O)c3ccc(Cl)cc3)C3(N[C@@H]2c2ccccc2)C(=O)Nc2ccccc23)cc1` (stereo not given in full), the growth was 40.8% (inactive).

As to `COc1cccc(/C=C/C(=O)c2ccc(OC)c(S(N)(=O)=O)c2)c1`, the growth was 21.2% (inactive).

For the compound `O=C(N/N=C/c1ccc(-c2ccc(O)cc2)o1)c1[nH]c2ccc(Br)cc2c1-c1ccccc1`, the growth was 1.67% (active).

Take `Cc1ccc2c(N)c(C(=O)Nc3ccc(-c4ccccc4)cc3)sc2n1`: the growth is 75.3% (inactive).

In the case of `C=C1CC[C@@H]2[C@]3(C)COC(c4cn[nH]c4-c4ccc(Br)cc4)O[C@@H]3CC[C@@]2(C)[C@@H]1C/C=C1/C(=O)OCC1O` (stereo not given in full), the growth is -65% (active).

On to `COc1ccc2[nH]cc(-c3nnc(N)nc3-c3c[nH]c4ncc(Br)cc34)c2c1`, for which the growth is 101% (inactive).

For `CCCCCCCCc1ccc(C(=O)Nc2cccc(P(=O)(O)O)c2)cc1`, the growth was 105% (inactive).

In the case of `CN(C)c1ccnc(CNCCSC2(c3ccc(C(F)(F)F)cc3)c3ccccc3CCc3ccccc32)c1`, the growth was 0.0233% (active).

For `CCCCSc1nc(NCCc2c[nH]c3ccccc23)c(C#N)c(-c2ccccc2)n1`, the growth was 74.3% (inactive).

As to `COc1cc2c(c(OC)c1OC)C(=O)CC(c1cccc(NC(=O)c3cc(NC(=O)[C@H](CO)NC(=O)OC(C)(C)C)ccc3Cl)c1)O2` (stereo not given in full), the growth is 78.9% (inactive).

As for `CSc1ccc(NC(=O)c2ccc3nn(/C(C#N)=C/c4ccccn4)nc3c2)cc1`, the growth is -94.7% (active).

Regarding `CC(=O)Nc1ccc(-n2cnc3ccc(-c4ccc(O)cc4)cc32)cc1`, the growth is 89.9% (inactive).

Regarding `O=C(CSc1nc2ccccc2c(=O)[nH]1)NCCN1CCCCC1`, the growth was 94.9% (inactive).

Turning to `CC(=O)Oc1ccccc1C(=O)[Se]C(=NC1CCCCC1)NC1CCCCC1`, the growth is -98.8% (active).

For `CCN(CC)c1ccc(/C=N/Nc2nc(-c3ccc(C)cc3)cs2)c(O)c1`, the growth was 86.9% (inactive).

With `O=C(COc1ccc(NC(=O)Nc2ccc(Cl)cc2)cc1)N/N=C/c1ccccc1`, the growth is -77.9% (active).

With `NS(=O)(=O)c1ccc(-n2cc(-c3cccc(NC(=O)c4cc(Cl)cc(Cl)c4)c3)nn2)cc1`, the growth is 114% (inactive).

`C(=C\c1cc(/C=C/c2ccccc2)c2ccccc2n1)/c1ccccc1`: the growth is 106% (inactive).
